Experimental data published in publication PMC7862700, “An all-to-all approach to the identification of sequence-specific readers for epigenetic DNA modifications on cytosine”.

How the values were obtained:
Experiment in all cases: DAPPL (digital affinity profiling via proximity ligation, sequencing); 10 mM Tris-HCl pH 7.5, 50 mM NaCl, 1 mM DTT, 4% glycerol, room temperature, 30 min; GST-TFs on glutathione beads, 16-mer random dsDNA library, 0.1% formaldehyde crosslink after washing; high values mean tight binding
Settings in all cases: protein: recombinant; tags: N-terminal GST; dsDNA, one strand shown
FLI1 = biological target: T1, FLI1 (Homo sapiens, UniProt Q01543 1-452)
T1 sequence: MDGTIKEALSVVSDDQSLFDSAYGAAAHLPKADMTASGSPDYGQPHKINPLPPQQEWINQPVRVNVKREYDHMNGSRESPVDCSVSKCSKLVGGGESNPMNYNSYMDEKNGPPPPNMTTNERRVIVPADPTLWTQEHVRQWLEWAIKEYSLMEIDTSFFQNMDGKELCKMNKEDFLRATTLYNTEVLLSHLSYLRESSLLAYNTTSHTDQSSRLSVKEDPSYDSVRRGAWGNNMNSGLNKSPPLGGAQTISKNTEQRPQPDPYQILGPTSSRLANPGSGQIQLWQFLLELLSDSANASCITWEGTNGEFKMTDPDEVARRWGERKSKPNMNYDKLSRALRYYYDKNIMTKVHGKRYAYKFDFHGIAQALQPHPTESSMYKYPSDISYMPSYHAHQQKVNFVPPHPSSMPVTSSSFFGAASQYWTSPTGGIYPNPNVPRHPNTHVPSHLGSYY
How it was run: (§1)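 The binding signal reported is, for every hexamer, its read frequency for a factor over its read frequency for the tag-only sample. Reads came from pools of yeast-expressed, GST-fused human transcription factors on glutathione beads, barcoded with DNA and mixed with that sample, which were incubated with 200 nmole of a random double-stranded 16-mer DNA library in Tris/NaCl/DTT/glycerol buffer at room temperature for 30 min. After washing, the pools were crosslinked with 0.1% formaldehyde, proximity-ligated with BsaI/T4 ligase for 1 h at 37 °C, PCR-amplified and sequenced on an Illumina NextSeq500.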

ELK1 = biological target: T2, ELK1 (Homo sapiens, UniProt P19419 1-428)
T2 sequence: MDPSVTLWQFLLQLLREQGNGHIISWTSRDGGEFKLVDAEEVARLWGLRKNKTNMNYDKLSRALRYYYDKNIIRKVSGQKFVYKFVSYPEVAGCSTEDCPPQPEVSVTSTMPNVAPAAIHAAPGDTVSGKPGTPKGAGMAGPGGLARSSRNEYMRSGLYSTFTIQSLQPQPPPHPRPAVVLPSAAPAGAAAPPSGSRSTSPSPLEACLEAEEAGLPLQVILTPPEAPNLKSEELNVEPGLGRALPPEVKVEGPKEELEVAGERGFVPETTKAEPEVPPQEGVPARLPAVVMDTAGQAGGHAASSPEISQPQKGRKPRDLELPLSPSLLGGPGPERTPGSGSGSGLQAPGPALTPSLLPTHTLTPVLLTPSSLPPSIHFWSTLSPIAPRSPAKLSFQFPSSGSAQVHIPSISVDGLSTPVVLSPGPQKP
How it was run: as §1

GABPA = biological target: T3, GABPA (Homo sapiens, UniProt Q06546 1-454)
T3 sequence: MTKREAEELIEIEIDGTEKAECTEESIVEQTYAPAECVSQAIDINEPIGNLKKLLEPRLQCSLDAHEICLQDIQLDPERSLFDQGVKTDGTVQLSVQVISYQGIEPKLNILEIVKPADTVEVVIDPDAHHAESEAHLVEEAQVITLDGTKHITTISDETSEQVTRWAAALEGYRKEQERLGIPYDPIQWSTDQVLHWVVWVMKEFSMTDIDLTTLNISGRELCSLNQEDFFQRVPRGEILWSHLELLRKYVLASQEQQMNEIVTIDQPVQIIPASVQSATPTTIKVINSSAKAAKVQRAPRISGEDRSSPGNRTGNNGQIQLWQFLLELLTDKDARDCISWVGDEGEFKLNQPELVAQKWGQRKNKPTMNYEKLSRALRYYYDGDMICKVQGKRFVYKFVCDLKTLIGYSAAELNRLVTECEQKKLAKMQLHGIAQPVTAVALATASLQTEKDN
How it was run: as §1

ERG = biological target: T4, ERG (Homo sapiens, UniProt P11308 1-479)
T4 sequence: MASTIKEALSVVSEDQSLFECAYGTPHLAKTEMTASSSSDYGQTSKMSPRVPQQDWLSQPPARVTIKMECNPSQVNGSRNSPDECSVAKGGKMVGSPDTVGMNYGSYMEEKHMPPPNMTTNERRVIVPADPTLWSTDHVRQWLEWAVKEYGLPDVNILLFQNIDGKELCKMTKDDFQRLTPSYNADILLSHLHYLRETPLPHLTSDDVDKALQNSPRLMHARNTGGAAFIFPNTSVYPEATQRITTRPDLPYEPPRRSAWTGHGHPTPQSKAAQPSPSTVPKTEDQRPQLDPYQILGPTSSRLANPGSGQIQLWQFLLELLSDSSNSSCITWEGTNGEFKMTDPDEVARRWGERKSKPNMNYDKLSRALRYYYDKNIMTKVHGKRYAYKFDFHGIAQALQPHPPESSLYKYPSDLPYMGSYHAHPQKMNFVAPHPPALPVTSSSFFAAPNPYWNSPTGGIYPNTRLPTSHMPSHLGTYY
How it was run: as §1

ELF1 = ELF1 (Homo sapiens, UniProt P32519 1-619)
ELF1, sequence (P32519 whole entry): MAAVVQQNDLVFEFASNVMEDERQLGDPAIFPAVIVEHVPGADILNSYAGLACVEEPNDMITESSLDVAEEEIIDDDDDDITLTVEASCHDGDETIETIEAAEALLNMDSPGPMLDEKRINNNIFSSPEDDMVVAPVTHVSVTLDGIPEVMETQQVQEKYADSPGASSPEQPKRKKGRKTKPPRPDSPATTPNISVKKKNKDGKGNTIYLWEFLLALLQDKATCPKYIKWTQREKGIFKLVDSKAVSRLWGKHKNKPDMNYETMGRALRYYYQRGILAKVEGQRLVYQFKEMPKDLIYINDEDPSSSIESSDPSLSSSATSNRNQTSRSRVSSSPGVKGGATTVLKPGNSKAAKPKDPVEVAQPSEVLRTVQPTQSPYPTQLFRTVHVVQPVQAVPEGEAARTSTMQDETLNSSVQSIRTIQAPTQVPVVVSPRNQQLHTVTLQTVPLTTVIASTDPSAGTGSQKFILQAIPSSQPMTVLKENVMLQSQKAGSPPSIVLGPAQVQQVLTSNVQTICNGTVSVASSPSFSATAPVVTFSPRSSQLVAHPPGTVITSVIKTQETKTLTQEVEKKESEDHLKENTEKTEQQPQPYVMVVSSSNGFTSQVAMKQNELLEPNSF
How it was run: as §1

EHF = biological target: T5, EHF (Homo sapiens, UniProt Q9NZC4 1-300)
T5 sequence: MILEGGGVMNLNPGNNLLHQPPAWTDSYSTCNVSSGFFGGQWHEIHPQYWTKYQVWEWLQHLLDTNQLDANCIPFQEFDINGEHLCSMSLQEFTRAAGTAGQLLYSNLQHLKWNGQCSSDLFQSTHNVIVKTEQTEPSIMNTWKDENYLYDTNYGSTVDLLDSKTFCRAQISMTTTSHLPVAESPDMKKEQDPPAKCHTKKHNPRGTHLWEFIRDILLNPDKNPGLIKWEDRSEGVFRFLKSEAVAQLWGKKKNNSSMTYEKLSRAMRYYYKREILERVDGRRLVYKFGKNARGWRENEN
How it was run: as §1

SPI1 = SPI1 (Homo sapiens, UniProt P17947 1-270)
How it was run: as §1

ELK3 = biological target: T6, ELK3 (Homo sapiens, UniProt P41970 1-407)
T6 sequence: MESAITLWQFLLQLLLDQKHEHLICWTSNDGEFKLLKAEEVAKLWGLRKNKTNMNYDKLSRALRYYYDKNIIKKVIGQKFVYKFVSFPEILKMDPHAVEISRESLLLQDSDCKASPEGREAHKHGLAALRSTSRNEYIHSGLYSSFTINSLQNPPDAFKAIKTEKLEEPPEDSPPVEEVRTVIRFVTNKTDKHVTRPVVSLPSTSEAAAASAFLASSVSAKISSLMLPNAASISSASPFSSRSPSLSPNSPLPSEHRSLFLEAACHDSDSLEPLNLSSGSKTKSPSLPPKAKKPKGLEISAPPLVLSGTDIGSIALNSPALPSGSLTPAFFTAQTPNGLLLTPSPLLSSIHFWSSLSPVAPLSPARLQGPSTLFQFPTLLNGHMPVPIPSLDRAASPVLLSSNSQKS
How it was run: as §1

SPIB = SPIB (Homo sapiens, UniProt Q01892 1-262)
SPIB, sequence (Q01892 whole entry): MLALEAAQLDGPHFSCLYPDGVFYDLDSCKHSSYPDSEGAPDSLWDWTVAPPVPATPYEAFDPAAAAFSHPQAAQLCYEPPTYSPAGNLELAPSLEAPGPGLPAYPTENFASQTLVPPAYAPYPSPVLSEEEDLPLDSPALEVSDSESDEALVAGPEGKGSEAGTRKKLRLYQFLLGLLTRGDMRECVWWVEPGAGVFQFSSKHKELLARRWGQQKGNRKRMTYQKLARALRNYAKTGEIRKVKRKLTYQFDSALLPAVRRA
How it was run: as §1

Sequence	binding signal (FLI1)	binding signal (ELK1)	binding signal (GABPA)	binding signal (ERG)	binding signal (ELF1)	binding signal (EHF)	binding signal (SPI1)	binding signal (ELK3)	binding signal (SPIB)
TAGCAG	1.07 fold enrichment (6-mer frequency, TF over GST control)	1.08 fold enrichment (6-mer frequency, TF over GST control)	1.03 fold enrichment (6-mer frequency, TF over GST control)	1.11 fold enrichment (6-mer frequency, TF over GST control)	1.09 fold enrichment (6-mer frequency, TF over GST control)	1 fold enrichment (6-mer frequency, TF over GST control)	1 fold enrichment (6-mer frequency, TF over GST control)	1.19 fold enrichment (6-mer frequency, TF over GST control)	
TACTGA	1.03 fold enrichment (6-mer frequency, TF over GST control)	1.08 fold enrichment (6-mer frequency, TF over GST control)	1.06 fold enrichment (6-mer frequency, TF over GST control)	1.03 fold enrichment (6-mer frequency, TF over GST control)	1.13 fold enrichment (6-mer frequency, TF over GST control)	1.13 fold enrichment (6-mer frequency, TF over GST control)	1.02 fold enrichment (6-mer frequency, TF over GST control)	1.09 fold enrichment (6-mer frequency, TF over GST control)	
ATACTG	1.1 fold enrichment (6-mer frequency, TF over GST control)	1.09 fold enrichment (6-mer frequency, TF over GST control)	1.16 fold enrichment (6-mer frequency, TF over GST control)	1.06 fold enrichment (6-mer frequency, TF over GST control)	1.09 fold enrichment (6-mer frequency, TF over GST control)	1.1 fold enrichment (6-mer frequency, TF over GST control)	1.14 fold enrichment (6-mer frequency, TF over GST control)	1.14 fold enrichment (6-mer frequency, TF over GST control)	
ACGTAA	1.07 fold enrichment (6-mer frequency, TF over GST control)	1.2 fold enrichment (6-mer frequency, TF over GST control)	1.17 fold enrichment (6-mer frequency, TF over GST control)	1.03 fold enrichment (6-mer frequency, TF over GST control)	1.07 fold enrichment (6-mer frequency, TF over GST control)	1.04 fold enrichment (6-mer frequency, TF over GST control)	1.05 fold enrichment (6-mer frequency, TF over GST control)	1.15 fold enrichment (6-mer frequency, TF over GST control)	
CAACAA	1.08 fold enrichment (6-mer frequency, TF over GST control)	1.08 fold enrichment (6-mer frequency, TF over GST control)	1.1 fold enrichment (6-mer frequency, TF over GST control)	1.01 fold enrichment (6-mer frequency, TF over GST control)	1.06 fold enrichment (6-mer frequency, TF over GST control)	1.05 fold enrichment (6-mer frequency, TF over GST control)	1.02 fold enrichment (6-mer frequency, TF over GST control)	1.12 fold enrichment (6-mer frequency, TF over GST control)	
ACACAC	1.24 fold enrichment (6-mer frequency, TF over GST control)	1.13 fold enrichment (6-mer frequency, TF over GST control)	1.21 fold enrichment (6-mer frequency, TF over GST control)	1.22 fold enrichment (6-mer frequency, TF over GST control)	1.19 fold enrichment (6-mer frequency, TF over GST control)	1.23 fold enrichment (6-mer frequency, TF over GST control)	1.14 fold enrichment (6-mer frequency, TF over GST control)	1.12 fold enrichment (6-mer frequency, TF over GST control)	1.19 fold enrichment (6-mer frequency, TF over GST control)
TTACTG	1.11 fold enrichment (6-mer frequency, TF over GST control)	1.12 fold enrichment (6-mer frequency, TF over GST control)	1.08 fold enrichment (6-mer frequency, TF over GST control)	1.14 fold enrichment (6-mer frequency, TF over GST control)	1.09 fold enrichment (6-mer frequency, TF over GST control)	1.18 fold enrichment (6-mer frequency, TF over GST control)	1.05 fold enrichment (6-mer frequency, TF over GST control)	1.03 fold enrichment (6-mer frequency, TF over GST control)	
ACCCGA	1.05 fold enrichment (6-mer frequency, TF over GST control)	1.02 fold enrichment (6-mer frequency, TF over GST control)	1.03 fold enrichment (6-mer frequency, TF over GST control)	1.05 fold enrichment (6-mer frequency, TF over GST control)	1.03 fold enrichment (6-mer frequency, TF over GST control)	1.18 fold enrichment (6-mer frequency, TF over GST control)			1.14 fold enrichment (6-mer frequency, TF over GST control)
CACTCA	1.06 fold enrichment (6-mer frequency, TF over GST control)	1.17 fold enrichment (6-mer frequency, TF over GST control)	1.25 fold enrichment (6-mer frequency, TF over GST control)	1.16 fold enrichment (6-mer frequency, TF over GST control)	1.24 fold enrichment (6-mer frequency, TF over GST control)	1.19 fold enrichment (6-mer frequency, TF over GST control)	1.08 fold enrichment (6-mer frequency, TF over GST control)	1.19 fold enrichment (6-mer frequency, TF over GST control)	1.21 fold enrichment (6-mer frequency, TF over GST control)
TATGTG	1 fold enrichment (6-mer frequency, TF over GST control)	1.08 fold enrichment (6-mer frequency, TF over GST control)	1.05 fold enrichment (6-mer frequency, TF over GST control)	1.06 fold enrichment (6-mer frequency, TF over GST control)	1.06 fold enrichment (6-mer frequency, TF over GST control)	1.07 fold enrichment (6-mer frequency, TF over GST control)			1.05 fold enrichment (6-mer frequency, TF over GST control)
CACGAA	1.05 fold enrichment (6-mer frequency, TF over GST control)	1.15 fold enrichment (6-mer frequency, TF over GST control)	1.19 fold enrichment (6-mer frequency, TF over GST control)	1.1 fold enrichment (6-mer frequency, TF over GST control)	1.11 fold enrichment (6-mer frequency, TF over GST control)	1.07 fold enrichment (6-mer frequency, TF over GST control)	1.06 fold enrichment (6-mer frequency, TF over GST control)	1.03 fold enrichment (6-mer frequency, TF over GST control)	
TTGAGC	1.22 fold enrichment (6-mer frequency, TF over GST control)	1.01 fold enrichment (6-mer frequency, TF over GST control)	1.17 fold enrichment (6-mer frequency, TF over GST control)	1.12 fold enrichment (6-mer frequency, TF over GST control)	1.02 fold enrichment (6-mer frequency, TF over GST control)	1.06 fold enrichment (6-mer frequency, TF over GST control)			1.11 fold enrichment (6-mer frequency, TF over GST control)
GTACTC	1.06 fold enrichment (6-mer frequency, TF over GST control)	1.09 fold enrichment (6-mer frequency, TF over GST control)	1.16 fold enrichment (6-mer frequency, TF over GST control)	1.09 fold enrichment (6-mer frequency, TF over GST control)	1.16 fold enrichment (6-mer frequency, TF over GST control)	1.08 fold enrichment (6-mer frequency, TF over GST control)	1.01 fold enrichment (6-mer frequency, TF over GST control)	1.18 fold enrichment (6-mer frequency, TF over GST control)	
TGGTAC	1.18 fold enrichment (6-mer frequency, TF over GST control)	1.23 fold enrichment (6-mer frequency, TF over GST control)	1.13 fold enrichment (6-mer frequency, TF over GST control)	1.15 fold enrichment (6-mer frequency, TF over GST control)	1.17 fold enrichment (6-mer frequency, TF over GST control)	1.13 fold enrichment (6-mer frequency, TF over GST control)	1.12 fold enrichment (6-mer frequency, TF over GST control)	1.07 fold enrichment (6-mer frequency, TF over GST control)	1.27 fold enrichment (6-mer frequency, TF over GST control)
TCAAGG	1.05 fold enrichment (6-mer frequency, TF over GST control)	1.05 fold enrichment (6-mer frequency, TF over GST control)	1.05 fold enrichment (6-mer frequency, TF over GST control)	1.1 fold enrichment (6-mer frequency, TF over GST control)	1.07 fold enrichment (6-mer frequency, TF over GST control)	1.09 fold enrichment (6-mer frequency, TF over GST control)		1.19 fold enrichment (6-mer frequency, TF over GST control)	1.04 fold enrichment (6-mer frequency, TF over GST control)
